Measured values as given in article PMC7862700, “An all-to-all approach to the identification of sequence-specific readers for epigenetic DNA modifications on cytosine”.

What was measured:
Assay in all cases: DAPPL (digital affinity profiling via proximity ligation, sequencing); 10 mM Tris-HCl pH 7.5, 50 mM NaCl, 1 mM DTT, 4% glycerol, room temperature, 30 min; GST-TFs on glutathione beads, 16-mer random dsDNA library, 0.1% formaldehyde crosslink after washing; high values mean tight binding
[1] = target: T1, FEV (Homo sapiens, UniProt Q99581 1-238); details: protein: recombinant; tags: N-terminal GST; dsDNA, one strand shown
T1 sequence: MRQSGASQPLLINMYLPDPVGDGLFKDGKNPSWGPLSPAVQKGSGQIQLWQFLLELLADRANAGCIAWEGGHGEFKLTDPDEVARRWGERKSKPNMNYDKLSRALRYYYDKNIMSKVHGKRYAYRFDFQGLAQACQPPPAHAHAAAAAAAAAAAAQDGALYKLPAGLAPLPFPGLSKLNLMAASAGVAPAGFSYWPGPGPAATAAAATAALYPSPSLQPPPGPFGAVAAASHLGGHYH
Procedure, shortened: (§1)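 Yeast served to express human transcription factors as GST fusions, which were then captured on glutathione beads and labelled with DNA barcodes. Pooled with a tag-only sample, they were incubated with 200 nmole of a 16-mer random double-stranded DNA library for 30 min at room temperature in Tris/NaCl/DTT/glycerol buffer, washed, crosslinked with 0.1% formaldehyde, ligated by proximity, amplified by PCR and sequenced. Dividing each hexamer's read frequency for a factor by its frequency for the tag-only sample gives the binding signal.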

[2] = target: ETV5 (Homo sapiens, UniProt P41161 1-510); details: protein: recombinant; tags: N-terminal GST; dsDNA, one strand shown
Chain of ETV5 (P41161 whole entry): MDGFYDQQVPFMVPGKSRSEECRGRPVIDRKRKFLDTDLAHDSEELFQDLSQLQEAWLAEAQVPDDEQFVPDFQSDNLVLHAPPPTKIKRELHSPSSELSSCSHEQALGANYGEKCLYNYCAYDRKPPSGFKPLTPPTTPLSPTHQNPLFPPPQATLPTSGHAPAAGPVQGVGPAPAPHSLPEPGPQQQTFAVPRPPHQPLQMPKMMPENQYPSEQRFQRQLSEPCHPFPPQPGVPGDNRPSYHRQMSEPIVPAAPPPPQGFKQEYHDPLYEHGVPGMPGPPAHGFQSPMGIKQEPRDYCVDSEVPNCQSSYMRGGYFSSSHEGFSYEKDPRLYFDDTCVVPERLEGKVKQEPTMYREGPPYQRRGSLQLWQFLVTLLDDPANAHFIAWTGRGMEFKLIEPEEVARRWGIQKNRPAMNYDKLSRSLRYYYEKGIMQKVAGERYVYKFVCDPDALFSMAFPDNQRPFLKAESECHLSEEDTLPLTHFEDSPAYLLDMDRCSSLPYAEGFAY
Procedure, shortened: as §1

[3] = target: HSF1 (Homo sapiens, UniProt Q00613 1-529); details: protein: recombinant; tags: N-terminal GST; chain copies: 3; dsDNA, one strand shown
Chain of HSF1 (Q00613 whole entry): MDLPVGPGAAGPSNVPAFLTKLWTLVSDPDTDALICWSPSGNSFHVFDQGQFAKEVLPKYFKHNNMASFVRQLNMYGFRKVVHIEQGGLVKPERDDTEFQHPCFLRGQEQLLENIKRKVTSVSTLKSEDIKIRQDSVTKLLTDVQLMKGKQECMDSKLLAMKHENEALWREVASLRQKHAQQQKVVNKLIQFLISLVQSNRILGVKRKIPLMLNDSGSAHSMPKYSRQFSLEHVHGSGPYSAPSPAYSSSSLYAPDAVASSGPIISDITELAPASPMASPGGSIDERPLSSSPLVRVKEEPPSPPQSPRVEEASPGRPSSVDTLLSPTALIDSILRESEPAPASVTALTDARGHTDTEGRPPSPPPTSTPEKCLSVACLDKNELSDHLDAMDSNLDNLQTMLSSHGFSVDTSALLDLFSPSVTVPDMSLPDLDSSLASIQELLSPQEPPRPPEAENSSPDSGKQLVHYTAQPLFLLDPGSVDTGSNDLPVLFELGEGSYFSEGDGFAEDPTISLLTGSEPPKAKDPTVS
Procedure, shortened: as §1

[4] = target: T2, SPIC (Homo sapiens, UniProt Q8N5J4 1-248); details: protein: recombinant; tags: N-terminal GST; dsDNA, one strand shown
T2 sequence: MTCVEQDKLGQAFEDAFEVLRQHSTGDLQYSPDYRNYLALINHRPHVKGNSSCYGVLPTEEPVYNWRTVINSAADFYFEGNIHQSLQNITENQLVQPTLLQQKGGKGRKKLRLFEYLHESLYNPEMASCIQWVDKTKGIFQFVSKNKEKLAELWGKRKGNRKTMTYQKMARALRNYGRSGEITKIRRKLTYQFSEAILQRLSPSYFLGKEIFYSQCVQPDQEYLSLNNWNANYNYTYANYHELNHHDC
Procedure, shortened: as §1

[5] = target: ELF4 (Homo sapiens, UniProt Q99607 1-663); details: protein: recombinant; tags: N-terminal GST; dsDNA, one strand shown
Chain of ELF4 (Q99607 whole entry): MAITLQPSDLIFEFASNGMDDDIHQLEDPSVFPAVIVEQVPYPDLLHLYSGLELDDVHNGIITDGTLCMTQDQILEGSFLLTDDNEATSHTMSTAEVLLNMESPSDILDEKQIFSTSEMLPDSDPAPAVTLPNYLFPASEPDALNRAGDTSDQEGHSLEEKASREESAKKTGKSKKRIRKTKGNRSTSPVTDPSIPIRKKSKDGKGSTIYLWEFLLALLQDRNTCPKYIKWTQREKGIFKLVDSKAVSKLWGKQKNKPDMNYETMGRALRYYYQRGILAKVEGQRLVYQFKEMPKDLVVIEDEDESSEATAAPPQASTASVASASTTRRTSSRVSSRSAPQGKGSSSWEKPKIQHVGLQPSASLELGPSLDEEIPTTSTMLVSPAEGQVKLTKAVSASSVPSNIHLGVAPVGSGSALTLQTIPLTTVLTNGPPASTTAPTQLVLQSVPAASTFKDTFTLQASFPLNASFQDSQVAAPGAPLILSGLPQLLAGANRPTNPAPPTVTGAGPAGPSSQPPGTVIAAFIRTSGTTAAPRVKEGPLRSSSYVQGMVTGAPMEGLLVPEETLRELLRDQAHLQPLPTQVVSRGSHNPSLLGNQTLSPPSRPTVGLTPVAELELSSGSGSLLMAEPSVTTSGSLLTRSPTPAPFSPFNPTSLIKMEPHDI
Procedure, shortened: as §1

[6] = target: T3, ELK4 (Homo sapiens, UniProt P28324-2 1-405); details: protein: recombinant; tags: N-terminal GST; dsDNA, one strand shown
T3 sequence: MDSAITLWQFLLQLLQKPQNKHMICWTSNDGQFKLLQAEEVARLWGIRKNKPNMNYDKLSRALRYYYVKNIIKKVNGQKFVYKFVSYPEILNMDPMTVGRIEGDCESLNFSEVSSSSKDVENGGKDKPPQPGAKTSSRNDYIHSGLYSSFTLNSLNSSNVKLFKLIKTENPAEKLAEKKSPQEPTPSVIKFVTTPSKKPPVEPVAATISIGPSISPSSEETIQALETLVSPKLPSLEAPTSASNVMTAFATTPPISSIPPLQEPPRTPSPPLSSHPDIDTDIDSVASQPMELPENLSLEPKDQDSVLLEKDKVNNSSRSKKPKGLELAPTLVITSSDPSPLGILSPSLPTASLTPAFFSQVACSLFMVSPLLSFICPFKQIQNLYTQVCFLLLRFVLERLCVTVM
Procedure, shortened: as §1

[7] = target: T4, ETV2 (Homo sapiens, UniProt O00321 1-342); details: protein: recombinant; tags: N-terminal GST; dsDNA, one strand shown
T4 sequence: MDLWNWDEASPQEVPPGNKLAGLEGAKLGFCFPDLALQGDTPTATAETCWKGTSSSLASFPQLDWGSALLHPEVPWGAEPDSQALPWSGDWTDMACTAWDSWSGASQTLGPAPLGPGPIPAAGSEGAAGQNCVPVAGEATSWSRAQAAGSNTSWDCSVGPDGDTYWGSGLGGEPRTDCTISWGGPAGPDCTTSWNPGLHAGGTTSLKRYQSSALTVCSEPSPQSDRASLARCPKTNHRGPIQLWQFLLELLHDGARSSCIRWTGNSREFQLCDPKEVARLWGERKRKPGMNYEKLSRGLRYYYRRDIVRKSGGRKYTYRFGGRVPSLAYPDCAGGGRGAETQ
Procedure, shortened: as §1

[8] = target: T5, ELF3 (Homo sapiens, UniProt P78545 1-371); details: protein: recombinant; tags: N-terminal GST; dsDNA, one strand shown
T5 sequence: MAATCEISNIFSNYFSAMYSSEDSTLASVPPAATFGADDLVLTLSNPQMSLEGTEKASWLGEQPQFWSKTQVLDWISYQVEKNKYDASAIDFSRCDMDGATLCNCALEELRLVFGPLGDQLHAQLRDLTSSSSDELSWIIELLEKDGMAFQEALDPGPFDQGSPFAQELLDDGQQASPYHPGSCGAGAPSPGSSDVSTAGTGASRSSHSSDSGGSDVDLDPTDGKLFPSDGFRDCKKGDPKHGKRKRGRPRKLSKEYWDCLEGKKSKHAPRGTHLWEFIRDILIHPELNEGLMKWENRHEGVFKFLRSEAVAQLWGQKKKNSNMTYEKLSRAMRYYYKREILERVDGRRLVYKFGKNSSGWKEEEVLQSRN
Procedure, shortened: as §1

[9] = target: CRX (Homo sapiens, UniProt O43186 1-299); details: protein: recombinant; tags: N-terminal GST; dsDNA, one strand shown
Chain of CRX (O43186 whole entry): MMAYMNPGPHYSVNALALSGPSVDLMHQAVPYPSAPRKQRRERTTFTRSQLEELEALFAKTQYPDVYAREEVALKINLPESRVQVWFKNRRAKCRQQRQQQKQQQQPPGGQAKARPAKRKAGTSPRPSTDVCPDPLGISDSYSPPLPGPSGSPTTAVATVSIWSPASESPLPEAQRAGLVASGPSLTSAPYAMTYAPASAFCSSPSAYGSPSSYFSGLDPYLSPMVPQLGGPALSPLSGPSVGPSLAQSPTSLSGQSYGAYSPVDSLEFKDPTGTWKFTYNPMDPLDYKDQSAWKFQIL
Procedure, shortened: as §1

[10] = target: ETV1 (Homo sapiens, UniProt P50549 1-477); details: protein: recombinant; tags: N-terminal GST; dsDNA, one strand shown
Chain of ETV1 (P50549 whole entry): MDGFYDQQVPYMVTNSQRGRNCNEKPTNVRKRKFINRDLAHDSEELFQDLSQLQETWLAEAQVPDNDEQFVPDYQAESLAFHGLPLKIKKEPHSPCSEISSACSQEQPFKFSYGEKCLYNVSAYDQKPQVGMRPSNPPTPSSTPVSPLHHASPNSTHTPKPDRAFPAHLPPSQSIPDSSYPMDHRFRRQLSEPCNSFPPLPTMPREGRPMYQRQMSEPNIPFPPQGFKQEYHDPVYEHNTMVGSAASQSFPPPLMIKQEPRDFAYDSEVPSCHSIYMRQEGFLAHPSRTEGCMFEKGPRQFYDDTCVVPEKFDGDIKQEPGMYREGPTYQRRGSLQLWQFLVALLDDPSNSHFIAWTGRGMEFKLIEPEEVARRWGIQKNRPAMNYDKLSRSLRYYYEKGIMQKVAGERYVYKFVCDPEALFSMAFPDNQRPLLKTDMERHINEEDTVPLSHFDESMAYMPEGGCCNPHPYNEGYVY
Procedure, shortened: as §1

[11] = target: T6, ERF (Homo sapiens, UniProt P50548 1-548); details: protein: recombinant; tags: N-terminal GST; dsDNA, one strand shown
T6 sequence: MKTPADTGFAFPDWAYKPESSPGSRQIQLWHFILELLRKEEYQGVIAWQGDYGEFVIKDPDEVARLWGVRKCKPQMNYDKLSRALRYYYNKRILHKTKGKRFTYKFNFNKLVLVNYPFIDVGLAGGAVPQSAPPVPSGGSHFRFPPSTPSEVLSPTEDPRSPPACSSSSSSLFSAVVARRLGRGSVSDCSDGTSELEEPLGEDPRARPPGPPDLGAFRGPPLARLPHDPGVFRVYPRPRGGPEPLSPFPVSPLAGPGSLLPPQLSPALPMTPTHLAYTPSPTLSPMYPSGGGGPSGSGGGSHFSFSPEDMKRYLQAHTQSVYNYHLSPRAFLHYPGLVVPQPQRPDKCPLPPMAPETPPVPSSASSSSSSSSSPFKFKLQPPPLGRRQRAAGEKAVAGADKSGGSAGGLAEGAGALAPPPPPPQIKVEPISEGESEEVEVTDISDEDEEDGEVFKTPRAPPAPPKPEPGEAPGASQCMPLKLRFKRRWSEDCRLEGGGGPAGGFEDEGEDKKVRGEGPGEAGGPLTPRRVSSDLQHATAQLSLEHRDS
Procedure, shortened: as §1

[12] = target: T7, ETV3L (Homo sapiens, UniProt Q6ZN32 1-361); details: protein: recombinant; tags: N-terminal GST; dsDNA, one strand shown
T7 sequence: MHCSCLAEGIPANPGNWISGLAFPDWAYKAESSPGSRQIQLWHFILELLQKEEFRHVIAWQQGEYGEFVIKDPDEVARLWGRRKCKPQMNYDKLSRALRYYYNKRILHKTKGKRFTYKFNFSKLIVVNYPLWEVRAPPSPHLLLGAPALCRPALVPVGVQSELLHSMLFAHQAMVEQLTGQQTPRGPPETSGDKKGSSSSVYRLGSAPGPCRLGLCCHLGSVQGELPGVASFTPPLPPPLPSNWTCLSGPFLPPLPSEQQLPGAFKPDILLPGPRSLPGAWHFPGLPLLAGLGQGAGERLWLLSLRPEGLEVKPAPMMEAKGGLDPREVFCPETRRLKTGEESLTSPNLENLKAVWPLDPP
Procedure, shortened: as §1

[13] = target: T8, ETS2 (Homo sapiens, UniProt P15036 1-469); details: protein: recombinant; tags: N-terminal GST; dsDNA, one strand shown
T8 sequence: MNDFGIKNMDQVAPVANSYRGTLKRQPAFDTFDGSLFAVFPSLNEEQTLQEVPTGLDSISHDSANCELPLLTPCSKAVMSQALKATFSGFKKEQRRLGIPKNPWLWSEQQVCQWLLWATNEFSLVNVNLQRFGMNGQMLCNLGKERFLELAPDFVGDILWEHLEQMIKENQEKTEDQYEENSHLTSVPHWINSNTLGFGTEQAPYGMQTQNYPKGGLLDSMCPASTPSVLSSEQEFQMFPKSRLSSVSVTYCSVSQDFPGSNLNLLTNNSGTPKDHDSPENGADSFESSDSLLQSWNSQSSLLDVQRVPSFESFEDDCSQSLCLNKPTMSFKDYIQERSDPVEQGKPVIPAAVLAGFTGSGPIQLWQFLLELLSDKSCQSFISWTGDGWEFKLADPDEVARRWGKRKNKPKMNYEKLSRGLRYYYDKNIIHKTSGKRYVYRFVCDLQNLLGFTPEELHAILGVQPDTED
Procedure, shortened: as §1

[14] = target: T9, SPDEF (Homo sapiens, UniProt O95238 1-335); details: protein: recombinant; tags: N-terminal GST; dsDNA, one strand shown
T9 sequence: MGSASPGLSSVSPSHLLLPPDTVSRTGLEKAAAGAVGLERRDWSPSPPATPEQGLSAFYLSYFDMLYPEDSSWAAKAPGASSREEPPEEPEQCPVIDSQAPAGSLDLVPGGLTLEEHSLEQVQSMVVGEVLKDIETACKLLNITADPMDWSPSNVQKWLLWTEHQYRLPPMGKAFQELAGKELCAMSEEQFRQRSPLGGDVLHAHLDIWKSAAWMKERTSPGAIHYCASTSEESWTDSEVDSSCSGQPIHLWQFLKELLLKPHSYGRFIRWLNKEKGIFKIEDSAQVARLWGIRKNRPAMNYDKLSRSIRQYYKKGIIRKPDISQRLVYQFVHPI
Procedure, shortened: as §1

[15] = target: T10, ETV7 (Homo sapiens, UniProt Q9Y603 1-341); details: protein: recombinant; tags: N-terminal GST; dsDNA, one strand shown
T10 sequence: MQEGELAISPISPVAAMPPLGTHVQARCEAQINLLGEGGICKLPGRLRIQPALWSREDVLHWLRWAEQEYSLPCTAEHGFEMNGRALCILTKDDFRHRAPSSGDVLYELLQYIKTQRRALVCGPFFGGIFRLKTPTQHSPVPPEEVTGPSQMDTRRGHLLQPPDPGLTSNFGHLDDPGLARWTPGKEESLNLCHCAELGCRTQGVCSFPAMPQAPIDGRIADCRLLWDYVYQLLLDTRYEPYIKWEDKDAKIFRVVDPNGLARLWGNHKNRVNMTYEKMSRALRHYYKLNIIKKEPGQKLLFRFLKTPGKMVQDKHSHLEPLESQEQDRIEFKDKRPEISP
Procedure, shortened: as §1

[16] = target: T11, ELF5 (Homo sapiens, UniProt Q9UKW6-2 1-255); details: protein: recombinant; tags: N-terminal GST; dsDNA, one strand shown
T11 sequence: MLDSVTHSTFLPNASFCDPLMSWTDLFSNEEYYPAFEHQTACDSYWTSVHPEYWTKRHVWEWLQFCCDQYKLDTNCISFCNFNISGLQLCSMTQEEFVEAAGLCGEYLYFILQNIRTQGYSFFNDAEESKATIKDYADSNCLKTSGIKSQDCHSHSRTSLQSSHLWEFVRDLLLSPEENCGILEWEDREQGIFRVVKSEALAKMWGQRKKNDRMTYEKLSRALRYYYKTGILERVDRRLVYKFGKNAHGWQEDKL
Procedure, shortened: as §1

[17] = target: T12, ETV3 (Homo sapiens, UniProt P41162-2 1-143); details: protein: recombinant; tags: N-terminal GST; dsDNA, one strand shown
T12 sequence: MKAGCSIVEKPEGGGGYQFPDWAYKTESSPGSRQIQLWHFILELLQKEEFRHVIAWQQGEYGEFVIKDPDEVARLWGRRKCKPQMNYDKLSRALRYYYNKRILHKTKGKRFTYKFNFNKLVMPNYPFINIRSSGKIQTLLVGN
Procedure, shortened: as §1

[18] = target: ETV6 (Homo sapiens, UniProt P41212 1-452); details: protein: recombinant; tags: N-terminal GST; dsDNA, one strand shown
Chain of ETV6 (P41212 whole entry): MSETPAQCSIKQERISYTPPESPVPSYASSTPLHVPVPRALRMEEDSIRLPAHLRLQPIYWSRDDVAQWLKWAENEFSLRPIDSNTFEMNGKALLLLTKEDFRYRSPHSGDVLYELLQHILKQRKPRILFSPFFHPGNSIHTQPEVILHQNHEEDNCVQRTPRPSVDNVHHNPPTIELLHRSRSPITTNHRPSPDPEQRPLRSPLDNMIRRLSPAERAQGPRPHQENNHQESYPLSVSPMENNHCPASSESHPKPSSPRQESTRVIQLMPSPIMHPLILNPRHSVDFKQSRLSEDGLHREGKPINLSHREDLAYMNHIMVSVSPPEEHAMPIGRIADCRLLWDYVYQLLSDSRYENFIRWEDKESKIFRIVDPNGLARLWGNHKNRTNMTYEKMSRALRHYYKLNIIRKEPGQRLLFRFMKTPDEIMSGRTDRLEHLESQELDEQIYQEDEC
Procedure, shortened: as §1

In the case of ACCTGG, the binding signal [1] is reported as 1.17 fold enrichment (6-mer frequency, TF over GST control), the binding signal [2] is reported as 1.2 fold enrichment (6-mer frequency, TF over GST control) and the binding signal [3] is reported as 1.2 fold enrichment (6-mer frequency, TF over GST control). For the same sequence, the binding signal [4] was 1.18 fold enrichment (6-mer frequency, TF over GST control), the binding signal [5] was 1.33 fold enrichment (6-mer frequency, TF over GST control) and the binding signal [6] was 1.25 fold enrichment (6-mer frequency, TF over GST control). The binding signal [7] was 1.35 fold enrichment (6-mer frequency, TF over GST control), the binding signal [8] was 1.19 fold enrichment (6-mer frequency, TF over GST control) and the binding signal [9] was 1.14 fold enrichment (6-mer frequency, TF over GST control). The binding signal [10] was 1.29 fold enrichment (6-mer frequency, TF over GST control), the binding signal [11] was 1.17 fold enrichment (6-mer frequency, TF over GST control) and the binding signal [12] was 1.33 fold enrichment (6-mer frequency, TF over GST control). For the same sequence, the binding signal [13] was 1.26 fold enrichment (6-mer frequency, TF over GST control), the binding signal [14] was 1.2 fold enrichment (6-mer frequency, TF over GST control) and the binding signal [15] was 1.29 fold enrichment (6-mer frequency, TF over GST control). The binding signal [16] was 1.19 fold enrichment (6-mer frequency, TF over GST control), the binding signal [17] was 1.21 fold enrichment (6-mer frequency, TF over GST control) and the binding signal [18] was 1.28 fold enrichment (6-mer frequency, TF over GST control).
